Several values for one entry are separate records, joined by “and”; a condition that tells them apart may be missing. Identical values can stand only once. This is part of a sample that, as a whole, favours compounds with a hit. Of some 83,000 tested, about 20% had one in any assay.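 Note: values are percent growth. 100 is the growth of untreated cells, values between 100 and 0 indicate rising inhibition; between -100 and 0 indicates cell death.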 A number with no mark means an inactive call. Activity calls are given as the source filed them. The calls were made as follows: active = growth percent below 10; inactive = the rest.

Test systems include SR leukemia; RPMI-8226 leukemia; OVCAR-8 ovarian; OVCAR-5 ovarian; OVCAR-4 ovarian; SK-OV-3 ovarian; IGROV1 ovarian; OVCAR-3 ovarian; HS 578T breast; NCI/ADR-RES ovarian.
What all share (assay): NCI-60 one-dose screen, 48 h (100 = growth as untreated, 0 = no growth, -100 = all killed)
Common to all, as to conditions: 10 µM unless noted

Turning to `O=C(N=C1C(=O)C2(CCCCC2)C2(N=C(c3ccccc3)OC2=O)C12CCCCC2)c1ccccc1` (centres undefined), the growth with SR leukemia was 71.8%; with RPMI-8226 leukemia, 53.2%; with OVCAR-8 ovarian, 75.4%; with OVCAR-5 ovarian, 85.8%; in the test on OVCAR-4 ovarian, 73.8%; in the test with SK-OV-3 ovarian it was 99.3%. For the same molecule, the growth with IGROV1 ovarian is 75%; in the test with OVCAR-3 ovarian, 63.6%; with HS 578T breast it was 95.9%; in the test on NCI/ADR-RES ovarian it was 76.8%.
Regarding `CCCCCCC(C)CC1=C(O)c2ccccc2C(=O)C1=O` (centres undefined), the growth with SR leukemia was 61.7%; with RPMI-8226 leukemia, 37.6%; in the test with OVCAR-8 ovarian, 56.6%; in the test with OVCAR-5 ovarian it was 62.4%; in the test on OVCAR-4 ovarian, 46.3%; in the test with SK-OV-3 ovarian it was 78%. Also, the growth in the test with IGROV1 ovarian is 41.5%; with OVCAR-3 ovarian it was 46.5%; with HS 578T breast, 75.3%; in the test with NCI/ADR-RES ovarian it was 50.2%.
For `COC(=O)c1ccccc1Cl`, the growth in the test with SR leukemia is 96.4%; in the test on RPMI-8226 leukemia it was 113%; in the test on OVCAR-8 ovarian, 102%; in the test with OVCAR-5 ovarian, 106%; in the test with OVCAR-4 ovarian it was 103%; in the test on SK-OV-3 ovarian, 105%. Moreover, the growth is 105% with IGROV1 ovarian, 105% in the test on OVCAR-3 ovarian, 108% in the test with HS 578T breast and 109% in the test on NCI/ADR-RES ovarian.
Consider `N#Cc1ccc(/C=C/C(=O)c2ccccc2)cc1`, for which the growth in the test on SR leukemia is -63.9% (active); in the test on RPMI-8226 leukemia it was -35.6% (active) and -54.9% (active); in the test with OVCAR-8 ovarian it was 98.9% and 98.8%; with OVCAR-5 ovarian it was 108% and 91.1%; in the test on OVCAR-4 ovarian, 95.2% and 103%; in the test on SK-OV-3 ovarian, 123% and 106%. For the same molecule, the growth in the test on OVCAR-3 ovarian is 55.4% and 75.5%; in the test on HS 578T breast it was 128% and 102%; with NCI/ADR-RES ovarian, 111% and 95.8%.
As for `CS(=O)(=O)OCC1NC(=O)C(COS(C)(=O)=O)NC1=O` (centres undefined), the growth in the test on SR leukemia is 104% and 125%; in the test with RPMI-8226 leukemia, 82.7% and 90%; with OVCAR-8 ovarian, 87.5% and 107%; in the test on OVCAR-5 ovarian it was 106% and 124%; in the test on OVCAR-4 ovarian, 79.8% and 87%; in the test with SK-OV-3 ovarian it was 107% and 120%. Besides, the growth in the test with IGROV1 ovarian is 63.4% and 57.5%; in the test with OVCAR-3 ovarian, 122% and 94.8%; with HS 578T breast it was 193% and 106%; with NCI/ADR-RES ovarian, 103% and 97.8%.
Regarding `Nc1ccccc1SC1CC(=O)N(c2ccc(I)cc2)C1=O` (centres undefined), the growth in the test with SR leukemia was 68.6%; in the test with RPMI-8226 leukemia, 85.1%; in the test with OVCAR-8 ovarian it was 87.8%; in the test with OVCAR-5 ovarian, 90.3%; in the test with SK-OV-3 ovarian it was 95.5%; in the test with IGROV1 ovarian, 85.2%. Also, the growth in the test with OVCAR-3 ovarian is 87.1%; in the test with HS 578T breast it was 88.6%; in the test with NCI/ADR-RES ovarian it was 91.6%.
`O=C(O)Cc1cc(=O)[nH]n(-c2ccccc2)c1=O`: the growth in the test with SR leukemia was 88.9%; in the test with RPMI-8226 leukemia, 117%; in the test with OVCAR-8 ovarian, 90%; with OVCAR-5 ovarian, 100%; with OVCAR-4 ovarian it was 103%; with SK-OV-3 ovarian, 98%. The growth with IGROV1 ovarian was 115%; with OVCAR-3 ovarian it was 110%; in the test with HS 578T breast it was 117%; in the test on NCI/ADR-RES ovarian, 115%.
Turning to `O=[N+]([O-])c1ccc(NC2CCCCC2)nc1`, the growth was 98.1% in the test with SR leukemia; 111% and 101% in the test on RPMI-8226 leukemia; 118% and 101% in the test with OVCAR-8 ovarian; 104% and 100% in the test with OVCAR-5 ovarian; 109% in the test with OVCAR-4 ovarian; 108% in the test on SK-OV-3 ovarian. Moreover, the growth is 116% and 104% with IGROV1 ovarian; 112% and 114% in the test with OVCAR-3 ovarian; 100% and 101% with HS 578T breast; 105% and 103% in the test on NCI/ADR-RES ovarian.
`CC(=O)Oc1ccc(C(c2ccc(OC(C)=O)cc2)c2ccccn2)cc1`: the growth is 95.1% and 98% in the test on SR leukemia; 82.9% and 104% with RPMI-8226 leukemia; 48.7% in the test on OVCAR-8 ovarian; 109% and 27% in the test on OVCAR-5 ovarian; -9.93% (active) and -15.5% (active) in the test on OVCAR-4 ovarian; 119% in the test with SK-OV-3 ovarian. The growth with IGROV1 ovarian is 69% and 79.3%; with OVCAR-3 ovarian it was 61.3% and 71%; with HS 578T breast, 31.2%; in the test with NCI/ADR-RES ovarian, 49.9% and 34.3%.
Regarding `O=C(O)C1CSCN1` (centres undefined), the growth was 97.4% with SR leukemia; 106% and 105% with RPMI-8226 leukemia; 113% and 98.8% in the test with OVCAR-8 ovarian; 118% and 88.8% with OVCAR-5 ovarian; 112% and 102% with OVCAR-4 ovarian; 105% and 94.9% with SK-OV-3 ovarian. Besides, the growth in the test on IGROV1 ovarian was 106%; with OVCAR-3 ovarian, 120% and 107%; in the test with HS 578T breast it was 136% and 112%; with NCI/ADR-RES ovarian, 108% and 87.2%.
With `CNc1ccc(Cl)cc1S(=O)(=O)c1ccccc1[N+](=O)[O-]`, the growth was 86.3% and 88.2% in the test on SR leukemia; 87.3% in the test with RPMI-8226 leukemia; 105% in the test with OVCAR-8 ovarian; 87.6% and 60.6% in the test on OVCAR-4 ovarian; 120% and 110% with SK-OV-3 ovarian; 78.8% and 104% in the test with IGROV1 ovarian. Besides, the growth in the test with OVCAR-3 ovarian was 105% and 104%; with HS 578T breast it was 96.7%; in the test on NCI/ADR-RES ovarian, 36.7% and 90.6%.
As for `O=C(OCc1ccccc1)c1ccccc1`, the growth in the test with SR leukemia is 104% and 86.5%; in the test on RPMI-8226 leukemia, 99.5%; in the test with OVCAR-8 ovarian, 101% and 95.7%; in the test on OVCAR-5 ovarian it was 102% and 91.7%; in the test with SK-OV-3 ovarian, 99.1% and 93.6%; with IGROV1 ovarian it was 120% and 87.4%. The growth with OVCAR-3 ovarian is 116%; with HS 578T breast, 105%; with NCI/ADR-RES ovarian it was 107% and 99.7%.
With `COC(=O)c1cc(C(=O)OC)cc([N+](=O)[O-])c1`, the growth in the test on SR leukemia was 74.7%; with RPMI-8226 leukemia it was 93.8%; with OVCAR-8 ovarian, 93.5%; in the test with OVCAR-4 ovarian it was 106%; with SK-OV-3 ovarian it was 98.5%; with IGROV1 ovarian, 118%. For the same molecule, the growth is 120% with OVCAR-3 ovarian, 103% in the test with HS 578T breast and 115% in the test with NCI/ADR-RES ovarian.
For the molecule `O=c1[nH]c(=O)c2[nH]c(=O)[nH]c2[nH]1`, the growth in the test on SR leukemia is 114%; with RPMI-8226 leukemia, 101%; in the test on OVCAR-8 ovarian it was 102%; in the test with OVCAR-5 ovarian it was 99.7%; in the test with SK-OV-3 ovarian it was 115%; in the test on IGROV1 ovarian it was 106%. The figures for the growth in the test with OVCAR-3 ovarian, with HS 578T breast and with NCI/ADR-RES ovarian were 107%, 102% and 106%, respectively.

For the origin of these results see PubChem BioAssay (NCI).
